# Measurements: PubChem BioAssay
# Values without a mark were called inactive. For some assays here: Measured potencies and affinities stand elsewhere. Calls of active or inactive are those of the source. Unless noted, no rule for the calls is given here.
# How the values were obtained:
# [1] = antimalarial activity against Dd2 strain (AID 2302;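 active = growth inhibition above 50% at the single 2 µM test dose, taken to imply half-maximal potency below 2 µM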;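 also: 0% = DMSO untreated growth and 100% = chloroquine plus artemisinin killed control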); details: P. falciparum Dd2 in RBCs, LDH growth readout, 72 h; at 2 µM; stronger effect = higher value
# [2] = HepG2 cytotoxicity, primary screen, cytotoxicity control for P. falciparum antimalarial project, cell-based, ATP luminescence (AID 2303;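 active = inhibition above 50%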;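 also: 0% = DMSO wells and 100% = digitonin-killed cells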); details: HepG2 viability, 24-48 h, at 10 µM, stronger effect = higher value
# [3] = molecular target: L-lactate dehydrogenase (Plasmodium falciparum (isolate CDC / Honduras)) (UniProt Q27743); assay: PfLDH activity inhibition – cell lysate, 3D7 strain, counter-screen for P. falciparum growth inhibition project (AID 2304);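 also: 0% = vehicle and 100% = reference inhibitor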; details: P. falciparum 3D7 crude extract, LDH APAD/NBT absorbance; at 2 µM; stronger effect = higher value
# [4] = inhibition of 3D7 malaria parasite growth – strain 3D7 (AID 2306);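 also: 0% = DMSO wells and 100% = chloroquine plus artemisinin control wells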; details: P. falciparum 3D7 erythrocytic growth, LDH absorbance, 72 h; at 2 µM; stronger effect = higher value
# [5] = molecular target: Calcium-dependent protein kinase 1 (Plasmodium falciparum (isolate 3D7)) (UniProt P62344); assay: PfCDPK1 kinase inhibitors, biochemical, TCAMS library (AID 1159585; cut-off not given, nearly all actives have IC50 up to about 0.98 µM;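 also: inhibitors leave more ATP so luminescence rises with inhibition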); details: recombinant PfCDPK1, Kinase-Glo ATP depletion luminescence
# [6] = molecular target: Plasmodium falciparum protein kinase 6 (PK6, PF3D7_1337100) (UniProt Q8IDW1); assay: PfPK6 kinase inhibitors, biochemical, TCAMS library (AID 1159586); details: recombinant PfPK6, Kinase-Glo ATP depletion luminescence
# [7] = molecular target: Protein kinase 7 (PK7), Plasmodium falciparum 3D7 (PF3D7_0213400) (UniProt Q7YTF7); assay: inhibition of Plasmodium PK7 catalytic activity – biochemical, TCAMS antimalarial set, Kinase-Glo luminescence (AID 1159587); details: recombinant PfPK7, Kinase-Glo ATP depletion luminescence
# [8] = molecular target: Calcium-dependent protein kinase 4 (Plasmodium falciparum (isolate 3D7)) (UniProt Q8IBS5); assay: PfCDPK4 kinase inhibitors, biochemical, TCAMS library (AID 1159588; cut-off not given, nearly all actives have IC50 up to about 0.91 µM); details: recombinant PfCDPK4, Kinase-Glo ATP depletion luminescence
# Sequence of Calcium-dependent protein kinase 4 (Plasmodium falciparum (isolate 3D7)) (Q8IBS5 whole entry, looked up): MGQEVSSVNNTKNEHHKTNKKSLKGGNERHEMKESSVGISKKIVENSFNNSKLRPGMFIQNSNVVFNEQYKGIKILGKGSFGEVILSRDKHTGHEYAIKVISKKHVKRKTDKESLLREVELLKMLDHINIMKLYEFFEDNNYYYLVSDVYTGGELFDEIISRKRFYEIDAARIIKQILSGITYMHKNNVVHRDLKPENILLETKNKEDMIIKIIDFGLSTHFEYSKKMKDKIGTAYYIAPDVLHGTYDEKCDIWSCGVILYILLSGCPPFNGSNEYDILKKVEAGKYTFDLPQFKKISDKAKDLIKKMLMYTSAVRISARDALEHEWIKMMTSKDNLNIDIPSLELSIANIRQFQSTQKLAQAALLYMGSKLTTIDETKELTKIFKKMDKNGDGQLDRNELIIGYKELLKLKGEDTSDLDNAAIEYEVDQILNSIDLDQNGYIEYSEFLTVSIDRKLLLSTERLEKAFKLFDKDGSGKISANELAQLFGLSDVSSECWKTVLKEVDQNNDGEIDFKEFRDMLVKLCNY
# Sequence of Calcium-dependent protein kinase 1 (Plasmodium falciparum (isolate 3D7)) (P62344 whole entry, looked up): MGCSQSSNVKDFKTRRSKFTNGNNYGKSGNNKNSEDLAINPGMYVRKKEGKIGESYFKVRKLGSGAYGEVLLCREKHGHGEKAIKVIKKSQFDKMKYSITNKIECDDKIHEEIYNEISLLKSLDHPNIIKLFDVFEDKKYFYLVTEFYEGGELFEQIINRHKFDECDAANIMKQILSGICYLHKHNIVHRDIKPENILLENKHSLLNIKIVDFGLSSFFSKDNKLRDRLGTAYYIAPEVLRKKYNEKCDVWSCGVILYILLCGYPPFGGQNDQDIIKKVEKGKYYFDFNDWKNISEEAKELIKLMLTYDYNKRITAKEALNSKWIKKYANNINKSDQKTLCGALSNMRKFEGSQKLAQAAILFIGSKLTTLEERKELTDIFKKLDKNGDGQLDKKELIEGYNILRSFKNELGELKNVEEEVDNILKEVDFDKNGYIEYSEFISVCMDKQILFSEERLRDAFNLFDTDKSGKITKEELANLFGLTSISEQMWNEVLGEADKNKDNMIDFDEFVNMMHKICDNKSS
# Sequence of Plasmodium falciparum protein kinase 6 (PK6, PF3D7_1337100) (Q8IDW1 1-305): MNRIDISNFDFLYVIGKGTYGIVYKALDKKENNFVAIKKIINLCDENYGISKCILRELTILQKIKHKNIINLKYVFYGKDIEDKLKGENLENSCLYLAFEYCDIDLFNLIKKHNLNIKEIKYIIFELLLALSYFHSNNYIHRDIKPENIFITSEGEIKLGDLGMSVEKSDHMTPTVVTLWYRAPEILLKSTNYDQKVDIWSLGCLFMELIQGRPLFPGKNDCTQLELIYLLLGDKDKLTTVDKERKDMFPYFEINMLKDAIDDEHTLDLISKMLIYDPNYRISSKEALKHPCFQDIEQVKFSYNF
# Sequence of Protein kinase 7 (PK7), Plasmodium falciparum 3D7 (PF3D7_0213400) (Q7YTF7 1-343): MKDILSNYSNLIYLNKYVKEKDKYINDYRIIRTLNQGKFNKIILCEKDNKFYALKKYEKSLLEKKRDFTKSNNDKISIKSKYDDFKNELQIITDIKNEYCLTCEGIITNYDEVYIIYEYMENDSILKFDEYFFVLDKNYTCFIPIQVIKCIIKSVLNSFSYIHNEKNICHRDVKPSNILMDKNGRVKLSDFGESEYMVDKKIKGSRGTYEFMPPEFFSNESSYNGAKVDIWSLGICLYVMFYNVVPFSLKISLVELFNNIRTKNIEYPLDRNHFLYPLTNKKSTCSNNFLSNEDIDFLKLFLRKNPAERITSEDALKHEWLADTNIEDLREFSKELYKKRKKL
# Sequence of L-lactate dehydrogenase (Plasmodium falciparum (isolate CDC / Honduras)) (Q27743 whole entry, looked up): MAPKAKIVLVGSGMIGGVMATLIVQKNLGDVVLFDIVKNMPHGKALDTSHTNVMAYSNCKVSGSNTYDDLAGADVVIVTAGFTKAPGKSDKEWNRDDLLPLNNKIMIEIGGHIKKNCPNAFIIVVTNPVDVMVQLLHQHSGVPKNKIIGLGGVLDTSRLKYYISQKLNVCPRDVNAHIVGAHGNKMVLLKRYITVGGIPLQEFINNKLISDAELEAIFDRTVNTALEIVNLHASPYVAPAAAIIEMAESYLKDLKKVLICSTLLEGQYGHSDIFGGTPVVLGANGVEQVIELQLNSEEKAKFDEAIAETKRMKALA
SMILES,growth inhibition [1],inhibition [2],inhibition [3],growth inhibition [4],outcome [5],outcome [6],outcome [7],outcome [8]
COc1cc(Nc2nccc(N3CCC(NC(=O)Nc4ccc5c(c4)OCO5)C3)n2)cc(OC)c1OC (stereo not given),74% (active),9%,-1%,96% (active),inactive,inactive,inactive,inactive
COc1c(OC)c(OC)c2ccccc2c1CNCCCCCCNCc1c(OC)c(OC)c(OC)c2ccccc12,71% (active),99% (active),3%,100% (active),inactive,inactive,inactive,inactive
CC(C)(C)c1cc(C(=O)Nc2cccnc2)cc(C(=O)Nc2cccnc2)c1,35%,-12%,-3%,95% (active),inactive,inactive,inactive,inactive
Cc1cc(C)c(C(=O)Nc2n[nH]c3nnc(-c4cccc(F)c4F)cc23)c(C)c1,-4%,-2%,-4%,90% (active),inactive,inactive,inactive,inactive
COc1ccc(NC(=O)c2cccc(Br)c2)cc1N1CCN(CCCCCCCN2CCN(c3cc(NC(=O)c4cccc(Br)c4)ccc3OC)CC2)CC1,93% (active),97% (active),0%,99% (active),inactive,inactive,inactive,inactive
NC1=NC2(CCCCC2)N(OCCCOc2cc(Cl)c(Cl)cc2Cl)C(N)=N1,98% (active),62% (active),-11%,94% (active),inactive,inactive,inactive,inactive
Cc1ccc(Cl)cc1NC(=O)c1c(-c2ccccc2Cl)noc1C,37%,9%,-1%,88% (active),inactive,inactive,inactive,inactive
Cc1nc2c(-n3cc(Cn4ccnc4)c4ccccc43)ncnc2n1-c1ccc(Cl)cc1Cl,29%,16%,-5%,89% (active),inactive,inactive,inactive,inactive
CCc1cccc(OCC2CCCN(c3ccc(C(=O)NC4CC4)cn3)C2)c1 (stereo not given),73% (active),-1%,5%,94% (active),inactive,inactive,inactive,inactive
CCOc1ccccc1CNc1nccc(NCCc2cn(C)c3ccccc23)n1,62% (active),27%,-4%,98% (active),inactive,inactive,inactive,inactive
Cn1nccc1C(=O)NCCNCc1ccc(-c2cccc(-c3nc4ccc(F)cc4[nH]3)c2)cc1,98% (active),37%,-7%,102% (active),inactive,inactive,inactive,inactive
CCCCN(C)CC#Cc1ccc2[nH]c(C)c(Cl)c(=O)c2c1,97% (active),-2%,-6%,98% (active),inactive,inactive,inactive,inactive
CCOc1c(CNCCCCCCNCc2ccc3ccccc3c2OCC)ccc2ccccc12,78% (active),100% (active),6%,99% (active),inactive,inactive,inactive,inactive
Cc1cccc2[nH]c(-c3ccc(-c4ccc(CNCCNC(=O)c5ccnn5C)cc4)cc3)nc12,98% (active),29%,-2%,102% (active),inactive,inactive,inactive,inactive
Cc1noc(C)c1CN1Cc2ccccc2OC2(CCN(Cc3c[nH]c4cnccc34)CC2)C1,12%,19%,-2%,89% (active),inactive,inactive,inactive,inactive
CCCCC(N)COc1cccc2c(-c3ccncc3)c(-c3cccc(NC(=O)Nc4ccccc4)c3)nn12 (stereo not given),82% (active),13%,0%,102% (active),inactive,inactive,inactive,inactive
O=C(NCc1cccc(Cl)c1)c1ccc(CNC2CCN(Cc3ccccc3)CC2)cc1,50% (active),13%,5%,100% (active),inactive,inactive,inactive,inactive
O=C(NCc1cccc2ccccc12)[C@@H]1CCCN1C(=O)c1ccc(O)c(-c2ccc(Cl)c(Cl)c2)c1,71% (active),-4%,2%,98% (active),inactive,inactive,inactive,inactive
Nc1ncc(Cc2cc(Cl)c(N)c3ncccc23)c(N)n1,95% (active),5%,1%,89% (active),inactive,inactive,inactive,inactive
CCN(CC)CCN(Cc1ccc(-c2ccc(C(F)(F)F)cc2)cc1)C(=O)Cn1c(CCc2cccc(F)c2F)cc(=O)c2c1CCCC2,95% (active),93% (active),1%,100% (active),inactive,inactive,inactive,inactive

SMILES,growth inhibition [1],inhibition [2],inhibition [3],growth inhibition [4],outcome [5],outcome [6],outcome [7],outcome [8]
COc1ccc(CNC2CCN(C)CC2)cc1-c1ccc(S(=O)(=O)NCc2ccccc2)cc1,99% (active),56% (active),5%,100% (active),inactive,inactive,inactive,inactive
c1ccc(CN2CCC(NCc3ccccc3-c3ccc(CNC4CCCC4)cc3)CC2)cc1,33%,38%,1%,102% (active),inactive,inactive,inactive,inactive
CCCCCCCN1CCC(CCNc2ccnc3ccc(OC)cc23)CC1,86% (active),5%,-2%,84% (active),inactive,inactive,inactive,inactive
CC(=O)Oc1cc(OCc2ccccc2)c(OC(C)=O)c(OCc2ccccc2)c1,78% (active),11%,1%,94% (active),inactive,inactive,inactive,inactive
CCCCCCc1c(C)[nH]c2cc(OC)ccc2c1=O,97% (active),10%,3%,97% (active),inactive,inactive,inactive,inactive
O=C(Nc1ccc(Cl)cc1)N[C@H]1CCN(CCCCCNC(=O)[C@@H]2C[C@H]2c2ccc(Cl)c(Cl)c2)C1,1%,24%,1%,96% (active),inactive,inactive,inactive,inactive
CO/C(=C\C=C\c1cc2cc(Cl)c(Cl)cc2[nH]1)C(=O)NCC(C)(C)CN(C)C,27%,35%,1%,81% (active),inactive,inactive,inactive,inactive
COc1ccc2nccc([C@@H](O)CN3CCC(NCCOc4ccncc4)CC3)c2c1,-1%,11%,1%,100% (active),inactive,inactive,inactive,inactive
CCCCCCCNCCNc1cc(C)nc2ccccc12,99% (active),58% (active),-4%,100% (active),inactive,inactive,inactive,inactive
COc1ccc(CCN(C)CCOc2ccc(NC(=O)c3cccc4cc5ccccc5nc34)cc2)cc1OC,99% (active),37%,-5%,100% (active),inactive,inactive,inactive,inactive
Cc1ccc(NC(=O)c2ccc(CN3CCCN(CCC(C)C)CC3)cc2)cc1C,17%,25%,3%,92% (active),inactive,inactive,inactive,inactive
CC(C)(C)CCOC(=O)N1CCc2c(cc(O)c(O)c2Cl)C(c2ccc(O)cc2)C1 (stereo not given),95% (active),2%,-2%,97% (active),inactive,inactive,inactive,inactive
CCc1ccc(C2CCN(CCCCNC(=O)c3ccc(NC(=O)c4ccc(Cl)cc4)cc3)CC2)cc1,63% (active),15%,-3%,100% (active),inactive,inactive,inactive,inactive
C[C@@H](CNc1ccnc(Nc2ccc3[nH]c(=O)[nH]c3c2)n1)c1ccccc1,1%,42%,-3%,100% (active),inactive,inactive,inactive,inactive
CCCCN(C)CC#Cc1ccc(-c2ccc3[nH]c(C)c(Br)c(=O)c3c2)cn1,93% (active),3%,-3%,98% (active),inactive,inactive,inactive,inactive
COc1ccc2nccc([C@@H](O)CN3CCC(NC(=O)/C=C/c4ccc5ccccc5n4)CC3)c2c1,9%,12%,1%,91% (active),inactive,inactive,inactive,inactive
CNCc1cccc(-c2ccc3ccnc(N)c3c2)c1,98% (active),20%,3%,101% (active),inactive,inactive,inactive,inactive
CN(C)CCOc1ccc(NC(=O)Nc2ccnc3c(Br)cccc23)cc1Cl,25%,10%,0%,97% (active),inactive,inactive,inactive,inactive
CC(C)N1CCC(N(Cc2ccc(-c3ccc(C(F)(F)F)cc3)cc2)C(=O)Cn2c(SCc3cccc(F)c3F)cc(=O)c3ccccc32)CC1,77% (active),52% (active),1%,100% (active),inactive,inactive,inactive,inactive
NC(=O)c1ccccc1OCC(=O)Nc1ccc(-c2cccc(-c3nc4ccc(C(F)(F)F)cc4[nH]3)c2)cc1,11%,51% (active),-8%,100% (active),inactive,inactive,inactive,inactive
